This test is described as follows: NCI Yeast Anticancer Drug Screen. Data for the wt1 strain (AID 149).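 Note: 0% = growth of vehicle-treated wt1 cultures.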 Conditions: S. cerevisiae wt1 strain (SPY 50644) growth inhibition, stronger effect = higher value. Here is the method:
Growth inhibition of yeast strains with defined genetic alterations is measured as a screen for potential anti-cancer activity. Selected strains with alterations in DNA damage repair or cell cycle control were exposed to compounds and growth inhibition was measured relative to vehicle treated controls. The strain used in this assay is wt1

The panel holds about 79,000 compounds, 15% with a hit somewhere; the sample as a whole holds those more often. A number with no mark means an inactive call. Calls of active or inactive are those of the source. Cut-off read from the data, not from the text of the source: active = growth inhibition above about 70%; inactive = the rest.

With `O=C(Nc1ccccc1)C(=O)C(C(=O)c1ccccc1)C(c1ccccc1)c1ccccc1` (stereo not given), the growth inhibition is, setting by setting: (at 1.2 µM) 3%; (at 3.7 µM) 5%; (at 11.0 µM) 4%; (at 33.0 µM) 10%; (at 100.0 µM) 28%.

With `CCOC(=O)C(NC(=O)c1ccccc1)(N1CCN(c2cc3c(cc2F)c(=O)c(C(=O)O)cn3C2CC2)CC1)C(F)(F)F` (stereo not given), the growth inhibition is -2% (at 1.2 µM); -1% (at 3.7 µM); -1% (at 11.0 µM); 0% (at 33.0 µM); 2% (at 100.0 µM).

As for `Cc1ccc(S/N=C\c2ccccc2O)cc1`, the growth inhibition was -1% (at 1.2 µM); 0% (at 3.7 µM); 0% (at 11.0 µM); 1% (at 33.0 µM); 1% (at 100.0 µM).

`O=[n+]1c2ccc(Cl)cc2n([O-])c2ccc(Cl)cc21`: the growth inhibition by setting is: (at 1.2 µM) -2%; (at 3.7 µM) 2%; (at 11.0 µM) 2%; (at 33.0 µM) 7%; (at 100.0 µM) 12%.

`CCCCCCCCCCCCCCCCCCN(C)CC(COP(=O)([O-])OCC[N+](C)(C)C)OC` (stereo not given): the growth inhibition was 0% (at 1.2 µM); -2% (at 3.7 µM); 97% (active) (at 11.0 µM); 99% (active) (at 33.0 µM); 99% (active) (at 100.0 µM).

As to `CCN(CC)CCN1C(=O)c2cccc3cc(OC)cc(c23)C1=O`, the growth inhibition (at 1.2 µM) is -5%; the growth inhibition (at 3.7 µM) was 1%; the growth inhibition (at 11.0 µM) is -3%; the growth inhibition (at 33.0 µM) is -7%; the growth inhibition (at 100.0 µM) was -1%.

Take `Clc1ccc(SC(/C=C/NNC2=NC(c3ccccc3)C(c3ccccc3)=NN2)c2ccccc2)cc1` (stereo not given): the growth inhibition is, setting by setting: (at 1.2 µM) 0%; (at 3.7 µM) -1%; (at 11.0 µM) -2%; (at 33.0 µM) -1%; (at 100.0 µM) 51%.

As for `CCC/C(Cl)=N\OC(=O)Nc1cccc(C(F)(F)F)c1`, the growth inhibition by setting is: (at 1.2 µM) 1%; (at 3.7 µM) 2%; (at 11.0 µM) 0%; (at 33.0 µM) 2%; (at 100.0 µM) 5%.

The values above are taken from PubChem BioAssay (NCI).
